High-throughput results deposited in PubChem by University of Kansas High Throughput Screening Laboratory.
mHTT-CaM PPI inh: disrupts binding of mutant huntingtin to calmodulin | P42858 | inhibition, % at 15 µM | AlphaScreen His-mHTT/GST-CaM binding, luminescence | 190,000 compounds, 3.6% hits
Pf apPOL block: Pf-apPOL DNA polymerase inhibition; Recombinant Pf-apPOL, molecular beacon fluorescence, 1.5 h; 210,000 compounds, 0.25% hits; inhibition, % at 10 µM
Of the large screens only hits and unclear results are named; the others gave an inactive call. Hits are enriched below; roughly 3.5% of the tested compounds scored in any of these assays. Cut-off read from the data, not from the text of the source: active = inhibition above about 50%; inactive = the rest.

CN(C)c1ccc(C=C2c3cc([N+](=O)[O-])cc([N+](=O)[O-])c3-c3c2cc([N+](=O)[O-])cc3[N+](=O)[O-])cc1	none
CS(=O)(=O)N1CCc2ccc(NC(=O)Nc3ccc(Cl)cc3F)cc21	none
CCC(C)c1ccc(NC(=O)COc2ccccc2OC)cc1 (stereo unspecified)	none
C=C[C@@H]1c2cc(C)ccc2N(S(=O)(=O)c2ccc(C)cc2)[C@H](c2ccccc2)C1(C#N)S(=O)(=O)c1ccccc1 (stereo partly specified)	none
Cc1c(C2CCN(C(=O)c3cccc(C#N)c3)CC2)noc1N	none
Cc1ccc(C(c2ccc(C)o2)c2cc(Br)cc([N+](=O)[O-])c2O)o1	none
Cc1ccc(Cl)cc1NC1=CC(=NS(=O)(=O)c2cccs2)c2ccccc2C1=O	mHTT-CaM PPI inh 79.0
Cn1cccc1/C=N/n1cnnc1	none (no result: Pf apPOL block)
CC1(C)Nc2ccccc2C(=O)N1c1cccc(C(F)(F)F)c1	none
CC1(C(=O)NCc2ccc(F)cc2)CCCN(C(=O)Nc2ccc(F)c(Cl)c2)C1 (stereo unspecified)	none
Cc1ccc(NC(=O)c2c(-c3ccccc3)noc2C)cc1Cl	none
COc1ccc(CCNC(=O)c2ccc(CSc3ccc(Cl)cc3)o2)cc1OC	none (no result: mHTT-CaM PPI inh)
CC(=O)c1cccc(NS(=O)(=O)c2ccc(F)cc2)c1	none
FC(F)(F)c1cc(-c2ccccc2)nc(NCc2cccs2)n1	none
CN(C)C=CC(=N)SCc1c(F)cccc1Cl	none (no result: mHTT-CaM PPI inh)
Cc1cccc(NC(=O)COc2ccc(C(C)C)cc2)n1	none
COc1ccc(Cl)cc1N1C(=O)CSC1c1ccc(Br)cc1 (stereo unspecified)	none
COc1ccc(C2C(C#N)=C(N)N3C(=C2C#N)Sc2ccccc23)cc1 (stereo unspecified)	none
Cc1cc(NC(=O)c2cccnc2)sn1	none
Fc1ccc(C2=CSC(N=Cc3ccco3)=NN2)cc1	mHTT-CaM PPI inh 68
CCOC(=O)c1c(C)[nH]c(CCC(=O)N2CCCC2)c1C	none
COc1cc(O)c(C(CCN2CCCCC2)c2ccc3c(c2)OCO3)c(OC)c1 (stereo unspecified)	none
Clc1ccc(-c2csc(Nc3ccc4c(c3)OCO4)n2)cc1	none
Cc1ccc(C(NC(=O)CC(C)C)c2ccc3cccnc3c2O)cc1 (stereo unspecified)	none
COCCN1C(=O)CCC2(CNC(=O)c3ccc(C)nc3)CCCC12 (stereo unspecified)	none
O=C(Nc1cccc(C(F)(F)F)c1)N1CCC(N2CCN(Cc3ccccc3)C2=O)CC1	none
COc1ccc2[nH]cc(CCNC(=O)C3CCc4nc(N5CCCC5)ncc4C3)c2c1 (stereo unspecified)	none
O=C(CN(C1CCCCC1)S(=O)(=O)c1ccc(Br)cc1)NC1CC1	none
COc1ccc(CN2C(=O)c3ccccc3CCC2(C)C(=O)NCCC(C)C)cc1 (stereo unspecified)	none
CCc1ccc(CNC(=O)CCS(=O)(=O)Cc2cccc(Cl)c2)cc1	none
O=C(c1ccc(Cl)cc1)N1CCC(n2c(-c3ccco3)nc3cccnc32)C1 (stereo unspecified)	mHTT-CaM PPI inh 77
CCc1nnc2ccc(NC(=O)Nc3ccccc3C)cn12	none
COC(=O)CCCn1cc(CN2CC(N3CCN(Cc4ccccc4F)CC3)CS2(=O)=O)nn1 (stereo unspecified)	none
N#CC1=C(N)N(c2ccccc2)C2=C(C(=O)CCC2)C1c1cccs1 (stereo unspecified)	none
Clc1ccc(Cc2nc(-c3cccc(-c4ccn[nH]4)c3)no2)cc1	mHTT-CaM PPI inh 91
CCC(C)NC(=O)c1sc2ncn(CC(=O)Nc3cccc(C(F)(F)F)c3)c(=O)c2c1C (stereo unspecified)	mHTT-CaM PPI inh 99.0
COc1ccc2c(Cl)c(C(=O)Nc3cc(C)ccc3C)sc2c1Cl	none
COc1ccc(CC(=O)Nc2ccc(S(N)(=O)=O)cc2)cc1	none
Cc1c2c(nn1-c1ccccc1)CC1C2C1(C)C (stereo unspecified)	none
COc1ccc(CNc2ccc(C)c(C)c2)cc1Br	mHTT-CaM PPI inh 81.2
Cn1c(=O)n(-c2ccc(S(N)(=O)=O)cc2)c(=O)n1C	none
COc1ccccc1CNS(=O)(=O)c1ccc(F)c(C(=O)Nc2ccc(F)c(F)c2)c1	none
Cn1c(=O)c(NCCCN2CCCc3ccccc32)nc2ccncc21	mHTT-CaM PPI inh 60
CC1Oc2ccccc2C=C1C=C1Oc2cc(OC(=O)c3ccco3)ccc2C1=O (stereo unspecified)	none
O=C(O)c1cccc2c1NC(c1ccc(Br)cc1)C1CC=CC21 (stereo unspecified)	mHTT-CaM PPI inh 66
Cc1oc(C2CCN(C(=O)c3ccc(C(F)(F)F)cc3)CC2)nc1C(=O)N1CCCC1	mHTT-CaM PPI inh 51
CSc1cccc(NC(=O)N2CCN(C)c3ccccc32)c1	mHTT-CaM PPI inh 80
CC(=O)N(C)c1ccc(OCC(O)Cn2c3ccccc3c3ccccc32)cc1 (stereo unspecified)	mHTT-CaM PPI inh 73
COc1ccc(C(NC(=O)C(C)C)c2ccc3cccnc3c2O)cc1OC (stereo unspecified)	mHTT-CaM PPI inh 100
CC1(C)CC(=O)C2=C(C1)N(c1cccc(C(F)(F)F)c1)C(N)=C(C#N)C2c1cccs1 (stereo unspecified)	mHTT-CaM PPI inh 67
Cc1ccc(-c2c(C#N)c(SCC(=O)c3ccc(O)c(O)c3)nc3c2CCCC3)o1	mHTT-CaM PPI inh 69
CC(=O)C1=C(C)NC(SCC(=O)c2ccc(F)cc2)=C(C#N)C1c1cccc([N+](=O)[O-])c1 (stereo unspecified)	none
CCOC(=O)C1CCN(C(=O)c2ccc3c(c2)NC(=O)C2CCCCN32)CC1 (stereo unspecified)	none
Cc1ccc(C)c(N2CCN(C(=O)c3ccc(-c4cccnc4)nc3)CC2)c1	mHTT-CaM PPI inh 64
CC(C)Cc1ccc(-c2csc(Nc3ccc4c(c3)OCO4)n2)cc1	mHTT-CaM PPI inh 67
OCCn1c(-c2ccc(I)cc2)csc1=Nc1cccc(Cl)c1	mHTT-CaM PPI inh 80.0
COc1ccc(C(=O)Nc2ccc(OC)cc2[N+](=O)[O-])c(OC)c1	none
